“And” between values parts separate entries of the source, which are not always exact repeats. Identical values can stand only once. This is part of a sample that, as a whole, favours compounds with a hit. Of some 83,000 tested, about 20% had one in any assay.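 Treatment: one concentration, 48 hours, 96-well format. Scoring: percent growth, with anything below 10 considered active.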 A number with no mark means an inactive call. The source made the active and inactive calls.
Tests used:
Assay in all cases: NCI-60 one-dose screen, 48 h (100 = growth as untreated, 0 = no growth, -100 = all killed)
Conditions in all cases: 10 µM unless noted
[1] = tested on: NCI-H23 lung
[2] = tested on: NCI-H226 lung
[3] = tested on: HOP-62 NSCLC
[4] = tested on: NCI-H460 lung
[5] = tested on: HOP-92 NSCLC
[6] = tested on: NCI-H522 lung
[7] = tested on: A549/ATCC NSCLC
[8] = tested on: 786-0 renal
[9] = tested on: COLO 205 colon
[10] = tested on: NCI-H322M lung

| Compound | growth [1] | growth [2] | growth [3] | growth [4] | growth [5] | growth [6] | growth [7] | growth [8] | growth [9] | growth [10] |
| --- | --- | --- | --- | --- | --- | --- | --- | --- | --- | --- |
| O=C1N[C@H]2[C@H](CS[C@H]2CCCCC(=O)N(CCP(c2ccccc2)c2ccccc2)CCP(c2ccccc2)c2ccccc2)N1 | 67.8% | 89.5% | 80.3% | 41.3% | 56.1% | 57.6% | 76.6% | 82.8% | 29.9% | – |
| Nc1ccc(SSc2ccc(N)cc2)cc1 | 89.9% | 103% | 114% | 100% | 103% | 84.1% | 77.7% | 100% | 106% | – |
| O=C(Nc1ccc(F)cc1)ON=C1CCCCC1 | 110% [100 µM] | 96.9% [100 µM] | 112% [100 µM] | 104% [100 µM] | 108% [100 µM] | 93.3% [100 µM] | 94.1% [100 µM] | 87.6% [100 µM] | 125% [100 µM] | – |
| NC(=S)N/N=C\c1nccc2c(C(F)(F)C(F)(F)C(F)(F)F)cccc12 | 9.5% (active) | -27.3% (active) | -7.59% (active) | -25.9% (active) | -2.33% (active) | -20.7% (active) | -20.8% (active) | -48.3% (active) | 16.5% | – |
| C=CCOc1ccc(N=NC(C#N)C#N)cc1 | 75.7% | 84.5% | 52.3% | 104% | -13.1% (active) | -12.9% (active) | 86.3% | 78.8% | 22.1% | – |
| CC(=O)ON=C1C=CC(=C(C#N)c2ccccc2)C=C1 | – | 66.8% | 55.1% | 4.7% (active) | 33.1% | -24.2% (active) | 32.2% | 15.4% | 90.6% | 94.8% |
| CCOc1ccc(-c2nc3ccc(-c4nc5ccc(N6CCN(C)CC6)cc5[nH]4)cc3[nH]2)cc1 | – | -85.5% (active) | -87.5% (active) | -90.7% (active) | -56.3% (active) | -65.5% (active) | -80.7% (active) | -90.6% (active) | -96.5% (active) | -84.7% (active) |
| O=C1c2cccnc2-c2nccc3c2c1nc1cc(Br)ccc13 | – | -43.8% (active) and -48.5% (active) | -68.6% (active) and -85.7% (active) | -52.9% (active) and -78.6% (active) | -17.1% (active) and -72.6% (active) | -60.8% (active) and -66% (active) | -65.9% (active) and -81% (active) | -86.6% (active) and -85.6% (active) | -85.6% (active) and -85% (active) | -99.2% (active) and -89.2% (active) |
| COc1cc(/C=C/C(C)=O)ccc1O | – | 95.3% and 111% | 94.2% and 111% | 102% and 110% | 73.3% | – | 98.1% and 100% | 121% and 114% | 97.5% and 120% | – |
| C[N+](C)=c1ccc2nc3c(cc(NCCCNc4cc5oc6cc(=[N+](C)C)ccc-6nc5c5ccccc45)c4ccccc43)oc-2c1 | – | 73.2% | 44.4% | -56.2% (active) | 59% | 32% | 20.5% | -68.5% (active) | -64.9% (active) | – |
| O=[N+]([O-])c1ccc(N=Nc2ccc(O)cc2O)cc1 | – | 60.6% | 93.6% | 66% | -18.1% (active) | 19.5% | 62.6% | 51.3% | 41.4% | – |
| CN=C(N)N/N=C(\C)c1ccc2c(c1)Cc1cc(/C(C)=N/NC(N)=NC)ccc1-2 | – | -61.2% (active) | -82.7% (active) | -69.9% (active) | 13.5% | -35% (active) | -17.6% (active) | -49.7% (active) | -67.1% (active) | – |
| CN(C)C(=O)SC1=C(c2c(Cl)cccc2Cl)C(=O)c2ccccc21 | – | 111% | 92.2% | 98.7% | 3.58% (active) | -74.3% (active) | 110% | 71.5% | -81.8% (active) | – |
| N#Cc1ccc([N+](=O)[O-])o1 | – | 94.1% | 96.7% | 107% | 93.1% | 77.1% | 75.7% | 102% | 104% | 106% |
| COc1ccccc1/C=C\C(=O)c1ccccc1 | – | 85.8% | 85.9% | 59.5% | 16.3% | 39.2% | 96.4% | 81.9% | 111% | 95% |
| N#CSCC(=O)c1ccc(Cl)cc1 | – | 65.8% | 45.1% | 33.5% | -3.98% (active) | 50.6% | 87.1% | 22.3% | 90.3% | 71.7% |
| S=C(N/N=C/c1ccccn1)Nc1ccccn1 | – | 12.1% | 13.7% | 2.59% (active) | -2.58% (active) | -39.9% (active) | 20.7% | 2.42% (active) | 9.1% (active) | 22.4% |
| CCCCCCCCCCCCCCCCCCOP(=O)([O-])OC1CC[N+](C)(C)CC1 | – | 48.9% and 18.8% | 5.84% (active) and -72.5% (active) | 1.19% (active) and -34.8% (active) | -25.3% (active) | -52.1% (active) and -87.8% (active) | 17.1% and 38.2% | -28.4% (active) and -54.9% (active) | -34.2% (active) and -30.8% (active) | 59.2% and 40% |
| COC(=O)[C@@]12OC[C@]34[C@H]([C@@H](O)[C@@H]1O)[C@@]1(C)[C@H](O)C(=O)C=C(C)[C@@H]1C[C@H]3OC(=O)C(OC(C)=O)[C@@H]24 (some centres undefined) | – | -65.4% (active) | -30.7% (active) | -43.4% (active) | -44.2% (active) | -60.1% (active) | -19.4% (active) | -38.9% (active) | -64.3% (active) | -28.9% (active) |
| O=C1c2ccccc2C(=O)c2sc(Nc3ccc(Cl)cc3)nc21 | – | 1.07% (active) | 55.4% | 87.7% | 59.1% | 15.9% | 71.8% | 60.9% | 82.9% | 78% |
| COC(=O)Nc1nc2ccc(C(=O)c3ccccc3)cc2[nH]1 | – | 50.9% and 80.4% and 109% | 30.4% and 21.9% and 49.2% | 6.48% (active) and 1.24% (active) and -0.135% (active) | 65.7% and 41.8% and 35.3% | -11.7% (active) and -16.9% (active) and -32.5% (active) | 20.8% and 22.2% and 17.2% | 19.8% and 23.6% and 31.9% | 0.824% (active) and -17.1% (active) and -22.8% (active) | 56.9% and 66.1% and 44.1% |
| CC(C)(C)CC(C)(C)c1ccc(OCCSC(=N)N)cc1 | – | 71.8% | 98.4% | 35% | 17.7% | 48.3% | 77.2% | 28.2% | -76.9% (active) | – |
| O=C(/C=C\c1cc(Br)ccc1O)/C=C/c1cc(Br)ccc1O | – | -64.8% (active) | -57.3% (active) | -34.9% (active) | -40.1% (active) | -62.9% (active) | -8.66% (active) | -68% (active) | -70.6% (active) | 6.71% (active) |
| CCCCCC(CCCCC)C(=O)O | – | 112% | 98.1% | 116% | 78.8% | 88.8% | 102% | 107% | 102% | 103% |
| Cc1cc(C(C)(CC(C)C)c2ccc(O)c(C)c2)ccc1O | – | 93% | 104% | 104% | 88.3% | 92.6% | 81.5% | 102% | 125% | 94.6% |
| Nc1nc(N)c2c(ccc3c2ccn3Cc2cccc([N+](=O)[O-])c2)n1 | – | -86.6% (active) | -83.7% (active) | -88.6% (active) | -72.1% (active) | -84.3% (active) | -83% (active) | -89.6% (active) | -88.9% (active) | -91.1% (active) |
| CC1OC2CC(=O)OC2C2=C1C(=O)c1c(O)cccc1C2=O (centres undefined) | – | -80% (active) | -88.2% (active) | -0.634% (active) | -92% (active) | -89.1% (active) | 2.68% (active) | -87.9% (active) | -87.2% (active) | -29.1% (active) |
| C/C=C1\SC(=S)NC1=O | – | 103% | 100% | 107% | 94.2% | 103% | 99.7% | 97.8% | 104% | 108% |
| NC(=S)N/N=C/c1ccc(Cl)s1 | – | 97.4% | 109% | 101% | 97.5% | 98.6% | 106% | 105% | 105% | 101% |
